Data taken from the supplement of paper PMC8975748.
Counter-ions that a name gives are not always drawn.

What follows are compounds tested on Saccharomyces cerevisiae BY4741 SeMeCo community (assay: z-score of subpopulation abundance vs DMSO median, subpopulation auxotrophic for LU; higher = larger share of this subpopulation than in DMSO controls). Details: 10 µM; 24 h; SM minimal medium; subpopulation (auxotrophy): LU.
Outline: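 Automated confocal microscopy of paraformaldehyde-fixed cells was used to follow a Saccharomyces cerevisiae BY4741 community carrying four plasmids, each restoring one auxotrophy and encoding a distinct fluorescent protein. The community was pre-grown overnight to OD600 1.0, diluted to 0.3, and added at 70 µl to 384-well plates acoustically predosed with library drugs (10 µM final) for 24 h of growth in minimal SM medium. Single-auxotroph fluorescent strains set thresholds and autofluorescence correction, and each subpopulation's abundance was scored as a z-score against the vehicle-well median.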

| SMILES | z-score of subpopulation abundance |
| --- | --- |
| C[N+]1(C)CCC(=C(c2ccccc2)c2ccccc2)CC1 [Diphemanil Methylsulfate] | -0.26 |
| CC[C@H]1OC(=O)[C@H](C)[C@@H](O[C@H]2C[C@@](C)(OC)[C@@H](O)[C@H](C)O2)[C@H](C)[C@@H](O[C@@H]2O[C@H](C)C[C@H](N(C)C)[C@H]2O)[C@](C)(O)C[C@@H](C)/C(=N\OCOCCOC)[C@H](C)[C@@H](O)[C@]1(C)O [Roxithromycin] | -0.28 |
| NCc1ccccc1CC(=O)N[C@@H]1C(=O)N2C(C(=O)O)=C(CSc3nnnn3CC(=O)O)CS[C@H]12 [Ceforanide] | 0.89 |
| CC(C(=O)O)c1cccc(C(=O)c2ccccc2)c1 (stereo not drawn) [Ketoprofen] | 0.57 |
| Cc1c(OCC(F)(F)F)ccnc1C[S+]([O-])c1nc2ccccc2[nH]1 (stereo not drawn) [Lansoprazole] | -0.54 |
| CC(C(O)c1ccc(O)cc1)N1CCC(Cc2ccccc2)CC1 (stereo not drawn) [Ifenprodil Tartrate] | -0.38 |
| CC(=O)OCC[N+](C)(C)C [Acetylcholine iodide] | -0.57 |
| CC(=O)N1CCN(c2ccc(OCC3COC(Cn4ccnc4)(c4ccc(Cl)cc4Cl)O3)cc2)CC1 (stereo not drawn) [Ketoconazole] | -0.4 |
| NC(=O)OCC(COC(N)=O)c1ccccc1 [Felbamate] | -0.71 |
| CCN(CC)CC#CCOC(=O)C(O)(c1ccccc1)C1CCCCC1 (stereo not drawn) [Oxybutynin chloride] | -1.2 |
| O=C1CC2(CCCC2)CC(=O)N1CCCCN1CCN(c2ncccn2)CC1 [Buspirone HCl] | 1.78 |
| Cc1ccc(-c2cc(C(F)(F)F)nn2-c2ccc(S(N)(=O)=O)cc2)cc1 [Celecoxib] | -0.19 |
| O=C(Nc1cc(Cl)cc(Cl)c1O)c1c(O)c(Cl)cc(Cl)c1Cl [Oxyclozanide] | -0.32 |
| CN1CCN(CC(=O)N2c3ccccc3C(=O)Nc3cccnc32)CC1 [Pirenzepine dihydrochloride] | -0.44 |
| CN1CCC(=C2c3ccccc3C=Cc3ccccc32)CC1 [Cyproheptadine hydrochloride] | 0.02 |
| CC(Cc1ccc(O)c(O)c1)C(C)Cc1ccc(O)c(O)c1 (stereo not drawn) [Nordihydroguaiaretic acid (NDGA)] | -0.29 |
| C/C(=C\C(=O)OCCCCCCCCC(=O)O)C[C@@H]1OC[C@H](C[C@@H]2O[C@H]2[C@@H](C)[C@H](C)O)[C@@H](O)[C@H]1O [Mupirocin calcium] | 0.56 |
| Cc1cc(C)nc(NS(=O)(=O)c2ccc(N)cc2)n1 [Sulfamethazine Sodium Salt] | -0.11 |
| O=C1[C@H]2CCCC[C@H]2C(=O)N1CCCCN1CCN(c2nsc3ccccc23)CC1 [Perospirone hydrochloride] | 0.24 |
| CC1=C(C(=O)OCCN(Cc2ccccc2)c2ccccc2)C(c2cccc([N+](=O)[O-])c2)C(P2(=O)OCC(C)(C)CO2)=C(C)N1 (stereo not drawn) [Efonidipine] | 1.04 |
| COC(=O)C1=C(C)NC(C)=C(C(=O)OC(C)(C)CN(C)CCC(c2ccccc2)c2ccccc2)C1c1cccc([N+](=O)[O-])c1 (stereo not drawn) [Lercanidipine hydrochloride] | -0.32 |
| NC1CCN(c2nc3c(cc2F)c(=O)c(C(=O)O)cn3-c2ccc(F)cc2F)C1 (stereo not drawn) [Tosufloxacin p-Toluenesulfonate Hydrate] | -0.88 |
| CCN(CC)CCOC(=O)c1ccc(N)cc1Cl [Chloroprocaine HCl] | 0.13 |
